# Measurements taken from PubChem BioAssay (NCI).
# This is part of a sample that, as a whole, favours compounds with a hit. Of some 79,000 tested, about 15% had one in any assay. Values without a mark were called inactive. Activity calls are given as the source filed them. Cut-off read from the data, not from the text of the source: active = growth inhibition above about 70%; inactive = the rest. Where a SMILES comes first, the peptide text is derived from it. The star is where a group is joined. ONb = O=[N+]([O-])c1ccc(CO*)cc1; Boc = CC(C)(C)OC(=O)*
# Legend:
# [1] = NCI Yeast Anticancer Drug Screen. Data for the rad50 strain (AID 155);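 note: 0% = growth of vehicle-only cultures of the same strain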; details: S. cerevisiae rad50 strain growth inhibition; at 50.0 µM; active compounds read high
# Summary of the method: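 Vehicle-treated cultures provide the reference for the growth inhibition reported for compound-exposed, repair-deficient yeast.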
# [2] = NCI Yeast Anticancer Drug Screen. Data for the mec2-1 strain (AID 157); details: S. cerevisiae mec2-1 strain, at 50.0 µM, active compounds read high
# Summary of the method: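 Compounds were applied to mec2-1 yeast cells. Their growth was then compared with that of vehicle-treated cultures to give growth inhibition.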
# [3] = NCI Yeast Anticancer Drug Screen. Data for the sgs1 mgt1 strain (AID 161);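 note: 0% = growth of cultures given vehicle only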; details: S. cerevisiae sgs1 mgt1 strain, at 50.0 µM, active compounds read high
# Summary of the method: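 This yeast growth screen uses a strain with defined DNA-repair lesions; compound-treated growth is compared with vehicle-treated growth.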
# [4] = NCI Yeast Anticancer Drug Screen. Data for the cln2 rad14 strain (AID 165);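 note: 0% = growth equal to vehicle treated cultures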; details: S. cerevisiae cln2 rad14 strain, at 50.0 µM, active compounds read high
# Summary of the method: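 Strain: cln2 rad14 yeast, altered in cell cycle control and DNA damage repair. Read-out: growth inhibition vs vehicle.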
# [5] = NCI Yeast Anticancer Drug Screen. Data for the bub3 strain (AID 167); details: S. cerevisiae bub3 mutant strain, at 50.0 µM, active compounds read high
# Summary of the method: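 Mutant yeast screening strain plus compound; vehicle-treated cultures serve as the 0% inhibition reference.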
# [6] = NCI Yeast Anticancer Drug Screen. Data for the mlh1 rad18 strain (AID 175); details: S. cerevisiae mlh1 rad18 strain growth inhibition; at 50.0 µM; active compounds read high
# Summary of the method: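 A repair-deficient yeast strain is exposed to test compound, and growth is scored relative to vehicle-treated controls.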
SMILES,growth inhibition [1] [%],growth inhibition [2] [%],growth inhibition [3],growth inhibition [4],growth inhibition [5],growth inhibition [6]
CCOc1c(CNC(=O)CCl)cc(N)cc1CNC(=O)CCl,6.45,3.4,-14%,10.8%,2.1%,-10.3%
O=C(O)c1ccc(C(=O)c2ccc(C(=O)c3ccc(C(=O)O)cc3)cc2)cc1,-9.1,-18.4,3.65%,-52%,-13%,-14.8%
CCN(CC)CCOCCN(CC)CC,4.15,-2.2,-5.25%,-44.8%,0.1%,9.55%
O=C(Nc1ccccc1[N+](=O)[O-])Oc1ccc(-c2ccccc2)cc1,9.05,5.75,9.05%,-7.65%,46.4%,-28.9%
Cc1cc(-c2cc(C)c(N)cc2S(=O)(=O)O)c(S(=O)(=O)O)cc1N,-12.3,-23.4,-1.2%,-3.2%,5.8%,1.15%
CCc1nc(N)nc(N)c1-c1ccc(N(CC)Cc2ccccc2)c([N+](=O)[O-])c1,7.35,-3.05,-6.05%,7.5%,3.4%,-3.85%
c1ccc2c(c1)N=C(c1ccc3ccccc3c1)CC(c1cccc3ccccc13)S2 (stereo not given),13.2,5.25,-33.1%,33.1%,19.3%,-3.15%
CCOC(=O)N1CC(C)N(C(=O)OCC)CC1C (stereo not given),-3.9,-7.1,6.7%,-15.8%,33.8%,8.5%
CC(=O)Nc1c(Nc2ccc3c(=O)[nH]ccc3c2C)cc[nH]c1=O,22.1,13.7,17.1%,14.5%,10.4%,27.5%
CC1COS(=O)(=O)CS(=O)(=O)O1 (stereo not given),-61.2,-17.4,-15.8%,-57.8%,6.7%,-16.1%
O=C(OCC1OCOC(COC(=O)c2ccccc2)C(OC(=O)c2ccccc2)C1OC(=O)c1ccccc1)c1ccccc1 (stereo not given),9.85,8.35,-4.6%,-13.8%,-0.65%,19.6%
N#CC(C#N)=CNC(N)=S,-4.7,-8.75,-20.7%,13.7%,-14.8%,10.1%
CN(C)CCNC(=O)c1ccc(NC(=O)c2nc([N+](=O)[O-])cn2C)cc1,-14.2,10.6,4.9%,-22.6%,-8.5%,-31.6%
C/C(=C1/N=C(c2cc([N+](=O)[O-])ccc2Cl)N(c2ccc(Br)cc2)C1=O)c1cc2ccccc2oc1=O,35.3,17.7,15.7%,14.1%,9.35%,19.8%
CCOC(=O)c1nc2ccc(OC)cc2c2c1Cc1ccccc1-2,-8.55,-20.9,-22.1%,8.3%,0.55%,-24.4%
COc1cc(/C=C\c2ccc(SC)cc2)cc(OC)c1OC,26.4,20.6,28.9%,15.3%,16.8%,-57.9%
CCOC(OCC)C1CC=CCC1 (stereo not given),0.1,-1.65,-6.7%,-13.1%,-6.4%,-0.95%
COc1cc(NCc2c(O)ccc3ccccc23)c2ncccc2c1,46.1,28.1,13.1%,-11.2%,7.75%,62.8%
CC(C)CC(NC(=O)OC(C)(C)C)C(=O)NC(CCC(=O)OCc1ccc([N+](=O)[O-])cc1)C(=O)OCc1ccc([N+](=O)[O-])cc1 (stereo not drawn) (Boc-Leu-Glu(ONb)-ONb; configuration not given here),-9.3,-25.5,-4.5%,4%,-10.1%,8.35%
CCN(CCO)CC(O)Cn1cnc2c(N)ncnc21 (stereo not given),2.35,-13.6,-18.1%,26.6%,-17.3%,23.4%

SMILES,growth inhibition [1] [%],growth inhibition [2] [%],growth inhibition [3],growth inhibition [4],growth inhibition [5],growth inhibition [6]
CN(C)c1nc(N(C)C)n2c(-c3ccccc3[N+](=O)[O-])nnc2n1,48.3,18.4,22%,23.4%,13.3%,33.4%
CC1C(c2ccccc2)OC(c2ccccc2)N1C (stereo not given),3.25,-6.55,21.4%,55.4%,9.7%,-15.2%
CCCCCCCCCC(O)CCCC(O)C(O)CCCCCCC(=O)O (stereo not given),13.1,15,22.7%,17.5%,-3.05%,37.6%
NCC(=O)N[C@H]1c2ccsc2/C(=N/O)[C@H]1O,3.1,5.95,3.65%,11.3%,-10.2%,33.2%
CCOC(=O)C(Cl)(Cl)C(Cl)(OCC)C(=O)OCC (stereo not given),16.1,26.1,26.8%,-24.4%,34.5%,22.2%
CC1(C)OCC(C2CCC3(C)C4=CCC5C(C)(C)C(O)CCC5(C)C4CCC23C)CC(O)C1O (stereo not given),59.6,57,72.3% (active),76.5% (active),64.8%,31.9%
COc1ccc(C(c2cc3c(cc2O)OCO3)N2CCCCC2)c(OC)c1 (stereo not given),-31.2,-13.1,-12.2%,-22.4%,-2.15%,-6.95%
O=[N+]([O-])c1ccccc1C=Nc1ccccc1O,56.4,44.5,52.8%,24.9%,75% (active),66%
Cc1csc2nc3[nH]ncc3c(=O)n12,-21.6,-59,-15.1%,-9.85%,-5.65%,-14.9%
Cc1cccnc1Nc1ncccc1C,13.8,-18.8,10.9%,14.3%,8.3%,10.8%
Nc1nc(N)nc(Cc2ccccc2)n1,-24.4,-3.45,-17.9%,-58.4%,-15%,-57.9%
CCOC(=O)NC(C(F)(F)F)(C(F)(F)F)P(=O)(OC(C)C)OC(C)C,-23,-11.6,-12.4%,31.1%,3.65%,1.65%
CCOC(=O)c1c(SCCO)n(-c2ccccc2)c(=S)n(-c2ccccc2)c1=O,-22.7,-25.2,-22.7%,1.75%,-13.3%,-19.4%
CCCCCCC(C)OC(C)=O (stereo not given),-15.6,-44.5,-2.55%,-20%,-3.5%,-13.8%
C#CCNC(=O)NCCCC(NC(C)=O)C(=O)NCc1ccccc1 (stereo not given),41,-12.2,-4.65%,32.1%,-5.75%,-8.15%
CC(=O)Nc1ccc2c(c1)C(P(=O)(OC(C)C)OC(C)C)c1ccccc1-2 (stereo not given),6,19.6,18.1%,-1.4%,34.4%,-2.8%
CCN(CC)CCCCNc1ccnc(N)n1,-8.65,-10.5,2.7%,-23.3%,18.2%,16%
Nc1ccc(S(=O)(=O)Nc2ccc([N+](=O)[O-])cn2)cc1,-28.4,-43,17.2%,17%,-20.4%,-15.6%
CCOC(=O)CNC(=O)C(CCSCc1ccccc1)NC(=O)OCc1ccccc1 (stereo not given),-2.75,6.55,0.3%,28.6%,4.45%,15.2%
CSc1nc(SC)c(Cl)c(C(Cl)Cl)n1,32.2,59.2,68.8%,7.3%,74.8% (active),75% (active)
